The results in this text go back to PubChem BioAssay.

Values without a mark were called inactive. The source made the active and inactive calls.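 How the source made its calls: active means fluorescence slope higher than the sample average by over 3 SD (cut at about -0.22 in these data, passing the limit was not always enough); inactive means the rest.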

The target of this experiment is Voltage-gated potassium channel subunit beta-2 (Rattus norvegicus) (UniProt P62483). Description: inhibitors of rat Kvbeta2 reductase activity – biochemical, NADPH fluorescence, primary screen (AID 622).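 Further: slope of raw intensity against log time taken from 70 to 1610 s.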 Particulars: recombinant KvBeta, 4-cyanobenzaldehyde reduction, at 10 µM, hits give high values.
Voltage-gated potassium channel subunit beta-2 (Rattus norvegicus), sequence (P62483 whole entry, looked up): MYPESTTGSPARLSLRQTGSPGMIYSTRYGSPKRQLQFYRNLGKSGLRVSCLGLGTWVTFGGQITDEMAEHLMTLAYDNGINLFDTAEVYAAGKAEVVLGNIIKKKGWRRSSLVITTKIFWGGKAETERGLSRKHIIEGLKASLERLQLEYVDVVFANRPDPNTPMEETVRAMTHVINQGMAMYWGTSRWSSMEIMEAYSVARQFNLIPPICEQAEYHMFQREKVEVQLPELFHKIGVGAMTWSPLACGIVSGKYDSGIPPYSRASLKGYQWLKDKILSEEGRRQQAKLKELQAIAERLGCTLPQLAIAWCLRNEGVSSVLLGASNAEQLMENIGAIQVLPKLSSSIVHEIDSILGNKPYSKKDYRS
Take `COc1ccc(-c2cc3c(=O)n(CC(=O)NC4CCN(Cc5ccccc5)CC4)ncn3n2)cc1`: the fluorescence slope was -0.404.
`Cc1c(C(=O)OC2CCCCC2)[nH]c2c1C(=O)CC(C)(C)C2`: the fluorescence slope was -0.407.
As for `CC(CCc1ccccc1)NCc1ccncc1` (centres undefined), the figure is -0.409.
Turning to `COCCN(CCOC)S(=O)(=O)c1ccc(C(=O)Nc2nnc(C3CC3)o2)cc1`, the fluorescence slope is -0.484.
The figure for `Cc1sc2ncn3ncnc3c2c1C` is -0.617.
The figure for `CSc1nc2ccc(Nc3nc(N4CCOCC4)nc(N4CCOCC4)n3)cc2s1` is -0.354; for `Cc1cc(C(N)=O)c2cc(Br)ccc2n1` it is -0.436; for `COc1ccc(-c2ccc(-c3noc(-c4cccs4)n3)c(OC)n2)cc1` it is -0.0459 (active).
Regarding `O=C1CCCc2c1cc(C(=O)NCCCN1CCOCC1)c(=O)n2-c1ccc(Cl)cc1`, the fluorescence slope was -0.546.
As to `Cc1ccc(-n2ncc3c(=O)[nH]c(SC(C)C)nc32)cc1`, the fluorescence slope was -0.455.
As for `Cc1ccccc1N1C(N)=NC(N)=NC1(C)C`, the figure is -0.584; as for `CCCc1nnc(SCC(=O)N2CCOCC2)n1Cc1ccco1`, -0.617.
As for `CC1CCN(CCn2c(=S)[nH]c3ncccc3c2=O)CC1`, the figure is -0.411; as for `CCOc1ccc(-c2nnn(CC(=O)N3CCN(c4ccc(F)cc4)CC3)n2)cc1OCC`, -0.642; as for `O=C1CCCCCN1CSc1nc2ccccc2s1`, -0.433.
The figure for `S=c1[nH]nc(Cc2ccccc2)n1-c1ccccc1` is -0.367; for `O=C(NCc1cccnc1)C1c2ccccc2C(=O)N1Cc1ccco1` (centres undefined) it is -0.595.
On to `Cn1c(C(=O)OCC(=O)NCC2CCCO2)cc2sccc21` (centres undefined), for which the fluorescence slope was -0.451.
The figure for `Nn1c(SCc2csc(-c3ccccc3)n2)nnc1-c1cccs1` is -0.454; for `CCOC(=O)Nc1ccc(NS(=O)(=O)c2ccc(C)cc2)cc1` it is -0.507; for `COC(=O)CN1C(=O)CC(C)(C)S(=O)c2ccccc21` (centres undefined) it is -0.574.
On to `Cn1c(Cc2ccccc2)nnc1SCC(=O)c1ccc(Br)s1`, for which the fluorescence slope is -0.596.
The figure for `CC(=O)Nc1ccc(S(=O)(=O)Nc2nc3c(s2)CCCC3)cc1` is -0.54.
With `COc1cccc(-c2nnn(CC(=O)O)n2)c1`, the fluorescence slope was -0.468.
`CCN(CC(=O)Nc1ccc(S(N)(=O)=O)cc1)S(=O)(=O)c1cc(C)ccc1OC`: the fluorescence slope is -0.425.
As for `CC(=O)c1c(C)[nH]c(C(=O)N2CCN(C(=O)c3ccco3)CC2)c1C`, the figure is -0.537; as for `COCCCn1nnnc1SCC(=O)Nc1nc(C)c(C)s1`, -0.499.
The figure for `CC(C)Cc1nc2oc3c(N4CCN(CCO)CC4)ncnc3c2c2c1CCCC2` is -0.475; for `Brc1ccc(-c2csc(/N=C/N3CCOCC3)n2)cc1` it is -0.521; for `N#CCCN(C(=O)Nc1ccc(Cl)cc1)c1ccccc1` it is -0.632.
As for `O=C(NC1CCCC1)C(c1cccs1)N(Cc1ccco1)C(=O)Cn1nnc(-c2cccs2)n1` (centres undefined), the figure is -0.487; as for `CNC(=O)c1ccsc1NC(=O)c1ccccc1`, -0.413.
Regarding `Cc1ccccc1C(=O)NC1CCN(Cc2nnnn2CCc2ccccc2)CC1`, the fluorescence slope was -0.491.
For the compound `CCOC(=O)CCc1c(C)nc2cc(-c3ccc(F)cc3)[nH]n2c1=O`, the fluorescence slope is -0.457.
The figure for `O=C(CCNS(=O)(=O)c1cccc2nsnc12)Nc1ccc2c(c1)OCCO2` is -0.421; for `Cn1c(CCNC(=O)c2ccco2)nc2cc(NC(=O)C3CCCCC3)ccc21` it is -0.466.
As for `Cc1ccc(OCCC(=O)OCC(=O)C(C)(C)C)cc1`, the figure is -0.365; as for `O=C(O)c1ccc2c(c1)C(=O)N(c1ccc(Cl)cn1)C2=O`, -0.55.
As for `COc1cccc(/C=N/n2c(-c3ccco3)nc3ccccc3c2=O)c1`, the figure is -0.293.
